Laboratory results as given in the supplement of paper PMC4466140.

Target: AgAbp1
Assay: SPOT peptide array binding signal intensity (averaged, normalized) (arbitrary units (background-subtracted, floor 0; scale differs between SH3 domains)); higher = stronger binding of the SH3 domain to the peptide
How it was run: (§1)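 Cellulose membranes carried synthetic 15-mer peptides with cysteines swapped for serines. These were incubated overnight at 4°C with 10 μg/ml of GST-fused SH3 domains from four yeast species in TBS-based blocking buffer. Binding signal, detected with anti-GST antibody and quantified in Genespotter, is the normalized, background-subtracted spot intensity averaged over replicates, in arbitrary units specific to each domain.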

Row | Binder | SPOT peptide array binding signal intensity
1 | PPPPPPPPPPPLPQS | 9

Target: AgBbc1
Assay: as above
How it was run: as §1

Row | Binder | SPOT peptide array binding signal intensity
2 | PPPPPPPPPPPLPQS | 0.5

Target: AgBem1-D1
Assay: as above
How it was run: as §1

Row | Binder | SPOT peptide array binding signal intensity
3 | PPPPPPPPPPPLPQS | 28

Target: AgBzz1-D1
Assay: as above
How it was run: as §1

Row | Binder | SPOT peptide array binding signal intensity
4 | PPPPPPPPPPPLPQS | 5

Target: AgBzz1-D2
Assay: as above
How it was run: as §1

Row | Binder | SPOT peptide array binding signal intensity
5 | PPPPPPPPPPPLPQS | 1

Target: AgCyk3
Assay: as above
How it was run: as §1

Row | Binder | SPOT peptide array binding signal intensity
6 | PPPPPPPPPPPLPQS | 2

Target: AgFus1
Assay: as above
How it was run: as §1

Row | Binder | SPOT peptide array binding signal intensity
7 | PPPPPPPPPPPLPQS | ≤ 0

Target: AgHof1
Assay: as above
How it was run: as §1

Row | Binder | SPOT peptide array binding signal intensity
8 | PPPPPPPPPPPLPQS | 228

Target: AgHse1
Assay: as above
How it was run: as §1

Row | Binder | SPOT peptide array binding signal intensity
9 | PPPPPPPPPPPLPQS | ≤ 0

Target: AgLsb1
Assay: as above
How it was run: as §1

Row | Binder | SPOT peptide array binding signal intensity
10 | PPPPPPPPPPPLPQS | ≤ 0

Target: AgLsb4
Assay: as above
How it was run: as §1

Row | Binder | SPOT peptide array binding signal intensity
11 | PPPPPPPPPPPLPQS | ≤ 0

Target: AgMyo5
Assay: as above
How it was run: as §1

Row | Binder | SPOT peptide array binding signal intensity
12 | PPPPPPPPPPPLPQS | 688

Target: AgNbp2
Assay: as above
How it was run: as §1

Row | Binder | SPOT peptide array binding signal intensity
13 | PPPPPPPPPPPLPQS | 2

Target: AgRvs167
Assay: as above
How it was run: as §1

Row | Binder | SPOT peptide array binding signal intensity
14 | PPPPPPPPPPPLPQS | 4.67

Target: AgSho1
Assay: as above
How it was run: as §1

Row | Binder | SPOT peptide array binding signal intensity
15 | PPPPPPPPPPPLPQS | ≤ 0

Target: AgSla1-D1-D2
Assay: as above
How it was run: as §1

Row | Binder | SPOT peptide array binding signal intensity
16 | PPPPPPPPPPPLPQS | ≤ 0

Target: AgSla1-D3
Assay: as above
How it was run: as §1

Row | Binder | SPOT peptide array binding signal intensity
17 | PPPPPPPPPPPLPQS | 0.5

Target: CaAbp1-D1
Assay: as above
How it was run: as §1

Row | Binder | SPOT peptide array binding signal intensity
18 | PPPPPPPPPPPLPQS | 4.5

Target: CaAbp1-D2
Assay: as above
How it was run: as §1

Row | Binder | SPOT peptide array binding signal intensity
19 | PPPPPPPPPPPLPQS | 3

Target: CaBbc1
Assay: as above
How it was run: as §1

Row | Binder | SPOT peptide array binding signal intensity
20 | PPPPPPPPPPPLPQS | ≤ 0

Target: CaBem1-D1
Assay: as above
How it was run: as §1

Row | Binder | SPOT peptide array binding signal intensity
21 | PPPPPPPPPPPLPQS | ≤ 0

Target: CaBzz1-D1
Assay: as above
How it was run: as §1

Row | Binder | SPOT peptide array binding signal intensity
22 | PPPPPPPPPPPLPQS | 1610

Target: CaBzz1-D2
Assay: as above
How it was run: as §1

Row | Binder | SPOT peptide array binding signal intensity
23 | PPPPPPPPPPPLPQS | 313

Target: CaCyk3
Assay: as above
How it was run: as §1

Row | Binder | SPOT peptide array binding signal intensity
24 | PPPPPPPPPPPLPQS | ≤ 0

Target: CaFus1
Assay: as above
How it was run: as §1

Row | Binder | SPOT peptide array binding signal intensity
25 | PPPPPPPPPPPLPQS | 8.5

Target: CaHof1
Assay: as above
How it was run: as §1

Row | Binder | SPOT peptide array binding signal intensity
26 | PPPPPPPPPPPLPQS | 0.75

Target: CaHse1
Assay: as above
How it was run: as §1

Row | Binder | SPOT peptide array binding signal intensity
27 | PPPPPPPPPPPLPQS | 11.2

Target: CaLsb1
Assay: as above
How it was run: as §1

Row | Binder | SPOT peptide array binding signal intensity
28 | PPPPPPPPPPPLPQS | 2.25

Target: CaLsb4
Assay: as above
How it was run: as §1

Row | Binder | SPOT peptide array binding signal intensity
29 | PPPPPPPPPPPLPQS | 16

Target: CaMyo5
Assay: as above
How it was run: as §1

Row | Binder | SPOT peptide array binding signal intensity
30 | PPPPPPPPPPPLPQS | 235

Target: CaNbp2
Assay: as above
How it was run: as §1

Row | Binder | SPOT peptide array binding signal intensity
31 | PPPPPPPPPPPLPQS | 34

Target: CaRvs167
Assay: as above
How it was run: as §1

Row | Binder | SPOT peptide array binding signal intensity
32 | PPPPPPPPPPPLPQS | 2.83

Target: CaRvs167-3
Assay: as above
How it was run: as §1

Row | Binder | SPOT peptide array binding signal intensity
33 | PPPPPPPPPPPLPQS | ≤ 0

Target: CaSho1
Assay: as above
How it was run: as §1

Row | Binder | SPOT peptide array binding signal intensity
34 | PPPPPPPPPPPLPQS | ≤ 0

Target: CaSla1-D1-D2
Assay: as above
How it was run: as §1

Row | Binder | SPOT peptide array binding signal intensity
35 | PPPPPPPPPPPLPQS | ≤ 0

Target: CaSla1-D3
Assay: as above
How it was run: as §1

Row | Binder | SPOT peptide array binding signal intensity
36 | PPPPPPPPPPPLPQS | 1

Target: ScAbp1
Assay: as above
How it was run: as §1

Row | Binder | SPOT peptide array binding signal intensity
37 | PPPPPPPPPPPLPQS | ≤ 0

Target: ScBbc1
Assay: as above
How it was run: as §1

Row | Binder | SPOT peptide array binding signal intensity
38 | PPPPPPPPPPPLPQS | 1.25

Target: ScBem1-D1
Assay: as above
How it was run: as §1

Row | Binder | SPOT peptide array binding signal intensity
39 | PPPPPPPPPPPLPQS | ≤ 0

Target: ScBzz1-D1
Assay: as above
How it was run: as §1

Row | Binder | SPOT peptide array binding signal intensity
40 | PPPPPPPPPPPLPQS | 9

Target: ScBzz1-D2
Assay: as above
How it was run: as §1

Row | Binder | SPOT peptide array binding signal intensity
41 | PPPPPPPPPPPLPQS | 2

Target: ScCyk3
Assay: as above
How it was run: as §1

Row | Binder | SPOT peptide array binding signal intensity
42 | PPPPPPPPPPPLPQS | ≤ 0

Target: ScFus1
Assay: as above
How it was run: as §1

Row | Binder | SPOT peptide array binding signal intensity
43 | PPPPPPPPPPPLPQS | 1.5

Target: ScHof1
Assay: as above
How it was run: as §1

Row | Binder | SPOT peptide array binding signal intensity
44 | PPPPPPPPPPPLPQS | 20

Target: ScHse1
Assay: as above
How it was run: as §1

Row | Binder | SPOT peptide array binding signal intensity
45 | PPPPPPPPPPPLPQS | ≤ 0

Target: ScLsb1
Assay: as above
How it was run: as §1

Row | Binder | SPOT peptide array binding signal intensity
46 | PPPPPPPPPPPLPQS | ≤ 0

Target: ScLsb2
Assay: as above
How it was run: as §1

Row | Binder | SPOT peptide array binding signal intensity
47 | PPPPPPPPPPPLPQS | ≤ 0

Target: ScLsb3
Assay: as above
How it was run: as §1

Row | Binder | SPOT peptide array binding signal intensity
48 | PPPPPPPPPPPLPQS | 42.5

Target: ScLsb4
Assay: as above
How it was run: as §1

Row | Binder | SPOT peptide array binding signal intensity
49 | PPPPPPPPPPPLPQS | 7

Target: ScMyo3
Assay: as above
How it was run: as §1

Row | Binder | SPOT peptide array binding signal intensity
50 | PPPPPPPPPPPLPQS | 1490

Target: ScMyo5
Assay: as above
How it was run: as §1

Row | Binder | SPOT peptide array binding signal intensity
51 | PPPPPPPPPPPLPQS | 1040

Target: ScNbp2
Assay: as above
How it was run: as §1

Row | Binder | SPOT peptide array binding signal intensity
52 | PPPPPPPPPPPLPQS | ≤ 0

Target: ScPex13
Assay: as above
How it was run: as §1

Row | Binder | SPOT peptide array binding signal intensity
53 | PPPPPPPPPPPLPQS | 51.5

Target: ScRvs167
Assay: as above
How it was run: as §1

Row | Binder | SPOT peptide array binding signal intensity
54 | PPPPPPPPPPPLPQS | ≤ 0

Target: ScSho1
Assay: as above
How it was run: as §1

Row | Binder | SPOT peptide array binding signal intensity
55 | PPPPPPPPPPPLPQS | ≤ 0

Target: ScSla1-D1-D2
Assay: as above
How it was run: as §1

Row | Binder | SPOT peptide array binding signal intensity
56 | PPPPPPPPPPPLPQS | ≤ 0

Target: ScSla1-D3
Assay: as above
How it was run: as §1

Row | Binder | SPOT peptide array binding signal intensity
57 | PPPPPPPPPPPLPQS | 0.75

Target: SpAbp1-D1
Assay: as above
How it was run: as §1

Row | Binder | SPOT peptide array binding signal intensity
58 | PPPPPPPPPPPLPQS | 12.5

Target: SpBbc1
Assay: as above
How it was run: as §1

Row | Binder | SPOT peptide array binding signal intensity
59 | PPPPPPPPPPPLPQS | 0.5

Target: SpBzz1-D1
Assay: as above
How it was run: as §1

Row | Binder | SPOT peptide array binding signal intensity
60 | PPPPPPPPPPPLPQS | 2670

Target: SpBzz1-D2
Assay: as above
How it was run: as §1

Row | Binder | SPOT peptide array binding signal intensity
61 | PPPPPPPPPPPLPQS | 31.2

Target: SpCyk3
Assay: as above
How it was run: as §1

Row | Binder | SPOT peptide array binding signal intensity
62 | PPPPPPPPPPPLPQS | 1

Target: SpHof1
Assay: as above
How it was run: as §1

Row | Binder | SPOT peptide array binding signal intensity
63 | PPPPPPPPPPPLPQS | ≤ 0

Target: SpHof1-2
Assay: as above
How it was run: as §1

Row | Binder | SPOT peptide array binding signal intensity
64 | PPPPPPPPPPPLPQS | ≤ 0

Target: SpHof1-3
Assay: as above
How it was run: as §1

Row | Binder | SPOT peptide array binding signal intensity
65 | PPPPPPPPPPPLPQS | ≤ 0

Target: SpHse1
Assay: as above
How it was run: as §1

Row | Binder | SPOT peptide array binding signal intensity
66 | PPPPPPPPPPPLPQS | 21

Target: SpLsb1
Assay: as above
How it was run: as §1

Row | Binder | SPOT peptide array binding signal intensity
67 | PPPPPPPPPPPLPQS | 4.5

Target: SpLsb4
Assay: as above
How it was run: as §1

Row | Binder | SPOT peptide array binding signal intensity
68 | PPPPPPPPPPPLPQS | 31

Target: SpMyo1
Assay: as above
How it was run: as §1

Row | Binder | SPOT peptide array binding signal intensity
69 | PPPPPPPPPPPLPQS | 1470

Target: SpNbp2
Assay: as above
How it was run: as §1

Row | Binder | SPOT peptide array binding signal intensity
70 | PPPPPPPPPPPLPQS | 2

Target: SpPex13
Assay: as above
How it was run: as §1

Row | Binder | SPOT peptide array binding signal intensity
71 | PPPPPPPPPPPLPQS | ≤ 0

Target: SpRvs167
Assay: as above
How it was run: as §1

Row | Binder | SPOT peptide array binding signal intensity
72 | PPPPPPPPPPPLPQS | 124

Target: SpSla1-D1-D2
Assay: as above
How it was run: as §1

Row | Binder | SPOT peptide array binding signal intensity
73 | PPPPPPPPPPPLPQS | 1.5

Target: SpSla1-D3
Assay: as above
How it was run: as §1

Row | Binder | SPOT peptide array binding signal intensity
74 | PPPPPPPPPPPLPQS | ≤ 0
